Shiga inhibitor – A qHTS for Small Molecule Inhibitors of Shiga Toxin; 290,000 tested, 9.2% active; inhibition, % at 38.7 µM; Vero cells, Shiga toxin protein synthesis inhibition reporter; in the data active = inhibition mostly above about 28%, no sharp cut-off; inactive = mostly below about 43%; also: 0% is about no effect
Sm TGR block – qHTS Assay for the Inhibitors of Schistosoma Mansoni Peroxiredoxins | Schistosoma mansoni thioredoxin glutathione reductase (TGR), Q962Y6 | purified TGR, DTNB reduction, TNB absorbance 405 nm | Potency, µM (top dose mostly 114 µM), inactives show at the highest dose activity change, negative = inhibition, hits mostly inhibitors | 360,000 tested, 3% active; also: potency is read from the fitted curve at half-maximal effect; % is scaled to controls: 0 for no effect and ±100 for the full control effect; nearly all actives have a fitted effect of over 60% in size
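Kinetic colorimetric format: TGR-catalysed, NADPH-driven DTNB reduction monitored via TNB absorbance. Enzyme dispensed at 20 nM; compound exposure 15 min at room temperature before reaction start.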
Pf growth 96h – Primary qHTS for delayed death inhibitors of the malarial parasite plastid, 96 hour incubation; Potency, µM (series often up to 28.7 µM), for inactives: at the highest dose activity change, negative = inhibition, actives largely listed as inhibitors; P. falciparum luciferase reporter growth, 96 h; 320,000 tested, 6.9% active; also: potency is read from the fitted curve at half-maximal effect; % is scaled to controls: 0 for no effect and ±100 for the full control effect
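Parasite growth measured via integrated firefly luciferase reporter in P. falciparum. Infected erythrocytes at 2% hematocrit, 0.05% parasitemia final were treated 96 hours at 37 C under 5% CO2, and luminescence was read.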
NS1 function inh – qHTS Assay for Inhibitors of Influenza NS1 Protein Function. Potency, µM (top dose mostly 46.1 µM), without a hit: top-dose activity, positive = more growth. 270,000 tested, 0.4% active. AID 2326, 2010; calls by dose curve; also: potency is read from the fitted curve at half-maximal effect; actives are rising curves; nearly all actives have a fitted effect of over 50% in size
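In this qHTS, NS1 from influenza A is expressed in budding yeast, where it slows growth. Cells are switched from glucose to 2% galactose medium (pH 6.0, -URA), treated with compound, and growth recovery is read at OD600.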
Pf growth 48h – Primary qHTS for delayed death inhibitors of the malarial parasite plastid, 48 hour incubation | P. falciparum luciferase growth in erythrocytes, 48 h | AID 504832, 2011 | 310,000 tested, 5.9% active | Potency, µM (top dose mostly 28.7 µM), inactives show at the top dose activity change, negative = inhibition, most hits filed as inhibitors; also: potency is read from the fitted curve at half-maximal effect; % is scaled to controls: 0 for no effect and ±100 for the full control effect
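Parasite viability was followed by luminescence of a genomically integrated firefly luciferase. Cultures held 0.1% parasitemia at 2% hematocrit (final), incubated under 5% CO2 at 37 C.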
Cycloheximide cs – Cycloheximide Counterscreen for Small Molecule Inhibitors of Shiga Toxin; max response, %; 300,000 tested, 12% active; cell reporter, cycloheximide protein synthesis inhibition counterscreen; in the data active = max response mostly above about 13%, no sharp cut-off; inactive = mostly below about 14%; also: read at 38.3 µM for the half of the compounds with a filed dose; 0% is about no effect
Active calls of the source: *; ? = inconclusive; nt = not tested or not shown; [ ] = remark or other dose. The list is not random: actives were taken first. Their share in the collection is about 21%. Unless noted, calls follow the shape of the dose curve; as a rule, active = well fitted curve in the direction sought with a large enough effect; inconclusive = small, poorly fitted or top-dose-only effect, or another doubt; inactive = no such curve, though single readings can be large; an effect the other way counts as inactive or inconclusive.

SMILES | Shiga inhibitor | Sm TGR block | Pf growth 96h | NS1 function inh | Pf growth 48h | Cycloheximide cs
O=c1c2ccc(Cl)cc2nc(-c2cccc(C(F)(F)F)c2)n1O | -3 | -26% | 10µM* | -205% | ? | 8
Cc1ccc(-c2noc(CN3CCC(C(N)=O)CC3)n2)cc1 | 84* | ? | 5% | 2% | 84% | 41*
C/C(=N\Nc1ccc2nncn2n1)c1ccccn1 | 8 | -2% | ? | -68% | ? | -2
CC(=O)n1cc(Nc2ccc([N+](=O)[O-])cc2)c2ccccc21 | 79 | 0% | 62% | nt | ? | 15
COC(=O)CC(c1ccc(F)cc1)n1c(C)ccc1C (centres undefined) | -1 | ? | 13µM* | 1% | ? | 9
Cc1cccc(COCC(CC(C)C)N2CCN(C(=O)c3ccc(C(C)(C)C)cc3)CCC2=O)c1 (centres undefined) | 47 | -7% | ? | -44% | 7.4µM* | 2
Cc1nc2nc(C)c(CCC(=O)N3CCN(c4ccccn4)CC3)c(C)n2n1 | 2 | 7% | 13% | 2% | -3% | -3
Cc1ccc(N2CC(C(=O)Nc3ccc(N(C)C)cc3)CC2=O)cc1C (centres undefined) | 7 | 8% | 8.3µM* | -10% | 5% | 6
COc1ccc(F)cc1S(=O)(=O)Nc1cc2c3c(c1)CC(=O)N3CCC2 | nt | 0% | -3% | nt | ? | nt
Cc1ccsc1/C=N/NC(=O)c1ccc(-n2cccc2)cc1 | 66* | 30% | -47% | 7% | ? | 33*
Oc1ccccc1-c1nc(NCc2ccco2)c2ccccc2n1 | 36* | -15% | ? | -1% | -22% | 25*
CC(=O)Nc1sc2c(c1C(c1ccc(F)cc1)N1CCOCC1)CCCC2 (centres undefined) | 11 | ? | 1.2µM* | -11% | nt | -1
CCN(CC)Cc1c(O)ccc2c(=O)c(-c3ccc4c(c3)OCCO4)coc12 | 15 | -34% | ? | 11% | ? | 6
CN(C)c1ccc(NC(=O)CSc2nnc(C3CCCCC3)n2N)cc1 | 31* | -35% | 3% | 9% | 23% | 24*
Cc1csc(NC(=O)CSc2nnc(-c3ccncc3)o2)n1 | 30 | -13% | 14% | 6% | 81% | 16*
CCOC(=O)c1c(-c2ccccc2)oc2ccc(O)c(CN3CCOCC3)c12 | -11 | 14% | nt | -6%[9.22 µM] | ? | -3
O=C(COC(=O)C1C2CC3OC(=O)C1C3C2)Nc1cccc(C(F)(F)F)c1 (centres undefined) | 15 | 0% | 76% | 5% | -7% | 26
c1ccc2c(c1)CSc1ccccc1C2C1=NCCN1 (centres undefined) | 4 | 0% | -5% | 28% | -5% | -3
COc1ccc(N(CC(=O)NCCSCc2ccccc2C)S(=O)(=O)c2ccccc2)cc1 | -28 | -10% | 5.2µM* | 7% | ? | 2
C=CCNC(=O)c1cc(Cl)cc(Cl)c1 | 13 | 7% | 32% | -1% | 4% | -4
Cc1cccc(NC(=O)c2cc3c(s2)-c2c(C)cccc2OC3)n1 | 16 | 1% | 64% | 5% | 39% | 10*
COc1ccc(N(C(=O)CNC(=O)c2ccco2)C(C(=O)NC2CCCC2)c2ccco2)cc1 (centres undefined) | 25 | -20% | 4% | 4% | 7% | -3
CCOC(=O)C1CCC(CN(Cc2c(Cl)cccc2Cl)S(=O)(=O)c2ccc(Cl)cc2)CC1 (centres undefined) | nt | -8% | nt | nt | nt | nt
CCC(=O)N1c2ccccc2CC1C(=O)NCc1ccccc1C (centres undefined) | nt | -3% | nt | nt | nt | nt
CCC(C)NC(=O)C1CC(=O)N(CCc2ccc(F)cc2)C1 (centres undefined) | -13 | -3% | 76% | 16% | 8% | -1
SMILES | Shiga inhibitor | Sm TGR block | Pf growth 96h | NS1 function inh | Pf growth 48h | Cycloheximide cs
Cc1ccc(NC(=O)c2ccc([N+](=O)[O-])cc2Cl)nc1 | 125* | -11% | 342% | 15% | 234% | 75*
Cn1cccc1/C=N/NC(=O)c1ccccn1 | 84* | 3% | 200% | -3% | -86% | 31*
O=C(CC1C(=O)NCCN1Cc1ccc(F)cc1Cl)NCc1ccon1 (centres undefined) | -1 | 13µM* | 73% | 16% | 4% | -9
O=C(c1cc2cc([N+](=O)[O-])ccc2s1)N1CCCCC1 | 35 | 4% | 139% | nt | 85% | 28*
CCSc1nnc(NC(=O)c2c(-c3ccccc3Cl)noc2C)s1 | 71 | 14%[11.4 µM] | 5.9µM* | ? | nt | 5
O=C(Nc1cc(S(=O)(=O)Nc2ccc(Cl)cc2)ccc1N1CCCCC1)c1ccc(F)cc1 | 7 | 3% | ? | 2% | ? | 2
CC(C)Cn1c(N)c(C(=O)COC(=O)c2cc(-c3ccco3)nc3ccccc23)c(=O)n(C)c1=O | -5 | 6.3µM* | -6%[5.75 µM] | ? | 9.3µM* | -3
COc1ccccc1NC(=O)Nc1nc2ccc(S(N)(=O)=O)cc2s1 | 89* | 20% | 3% | -11% | 34% | 67*
CCN(CC)S(=O)(=O)c1cccc(NC(=O)c2cccc(S(=O)(=O)N3CCCC3)c2)c1 | nt | -4% | 12µM* | nt | 9.3µM* | nt
C=CCn1c(Cc2cccs2)nnc1SCC(=O)Nc1ccc(C(=O)OCC)cc1 | 6 | -2% | ? | -39% | -47% | 2
CC(C)c1ccc(NC(=O)CSc2n[nH]c(=O)n2C2CC2)cc1 | 13 | -2% | 12% | 6% | 4% | 10
CC(=O)Nc1ccc(S(=O)(=O)N2CCN=C2SCc2ccc(F)cc2)cc1 | -13 | -7% | 15µM* | 8% | ? | -1
CCN1C(=O)c2ccccc2S(=O)c2ccc(C(=O)NCc3ccc(Cl)cc3)cc21 (centres undefined) | nt | 2% | nt | nt | nt | nt
O=C(CNC(=O)c1ccco1)NCC(=O)OCc1cccc(C(=O)Oc2ccccc2)c1 | 42* | -2% | nt | -2% | 31% | 13*
Cc1occc1C(=O)NNC(=O)C(c1ccccc1)c1ccccc1 | -3 | 4% | ? | 19% | -17% | -1
COc1ccc(C(=O)NC(=S)NCc2ccccc2)cc1 | -1 | 5µM* | 28% | 11% | 21% | 6

Assay outcomes deposited in PubChem BioAssay by National Center for Advancing Translational Sciences (NCATS).
